Screening data as filed in PubChem.
TbREL1 inh: TbREL1 inhibition, primary screen. TbREL1 RNA ligation, FRET fluorescence. inhibition, % at 9.66 µM. hit rate 0.49% among 89,000. AID 1117264;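 active means inhibition above the mean inhibition across all screened compounds plus 3 SD, cut at about 11% in these data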;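 further: 0% = plate median of test wells and 100% = NSC42067 control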
Target sequence (P86926 whole entry, looked up): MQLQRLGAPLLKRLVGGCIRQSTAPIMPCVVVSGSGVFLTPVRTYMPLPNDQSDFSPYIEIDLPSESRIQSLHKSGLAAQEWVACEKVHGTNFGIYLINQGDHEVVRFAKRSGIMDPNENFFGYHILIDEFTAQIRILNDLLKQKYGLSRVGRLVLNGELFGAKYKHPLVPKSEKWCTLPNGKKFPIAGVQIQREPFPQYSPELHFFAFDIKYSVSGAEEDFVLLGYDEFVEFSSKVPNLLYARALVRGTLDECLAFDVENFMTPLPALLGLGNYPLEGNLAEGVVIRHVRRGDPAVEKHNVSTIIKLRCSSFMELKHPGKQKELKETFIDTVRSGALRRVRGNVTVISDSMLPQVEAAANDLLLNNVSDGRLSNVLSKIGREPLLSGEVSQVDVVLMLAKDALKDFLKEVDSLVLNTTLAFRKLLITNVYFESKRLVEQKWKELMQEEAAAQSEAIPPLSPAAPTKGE
TbREL1 confirm: TbREL1 inhibition, confirmation; AID 1117282; inhibition, % at 9.66 µM; TbREL1 RNA ligation, FRET fluorescence; hit rate 37% among 390; shares compounds with TbREL1 inh;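 active means mean inhibition across replicates above a set limit taken from the earlier primary screen, cut at about 11% in these data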;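 further: 0% = REL1 with substrate and DMSO and 100% = REL1 plus control inhibitor NSC42067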
Numbers without * were called inactive. Only a selection was taken, and hits are over-represented in it overall.

SMILES	TbREL1 inh	others
CC1(C(=O)NCc2cccc(C(F)(F)F)c2)CCN1Cc1ccc2ccccc2c1 (stereo unspecified)	-1
CC(C)(C)Sc1ccc(N)nc1	39*	TbREL1 confirm=5
Fc1ccc(CC2CCN(c3ncnc4sccc34)CC2)cc1	0
Cc1cc(C)n2nc(SCC#N)nc2n1	1
O=C(Nn1c(-c2ccncc2)nc2ccccc2c1=O)c1ccc([N+](=O)[O-])cc1Cl	0
Nc1ccccc1SCc1cn2cccnc2n1	0
C=CCn1c(CCNC(=O)c2ccccc2F)nnc1SCC(=O)Nc1nc(C)cs1	-1
Cc1cc(C(=O)NNC(=O)c2cccc(Cl)c2)no1	-1
COc1ccc(-c2nc(SC)n(S(=O)(=O)c3ccccc3)n2)cc1	2
CC(C)CCOC(=O)C1C2C=CC3(CN(Cc4cccs4)C(=O)C13)O2 (stereo unspecified)	-6
CN(C1CC(C)(C)NC(C)(C)C1)S(=O)(=O)CC12CCC(CC1=O)C2(C)C (stereo unspecified)	1
CCN=C1NC(c2ccc(C(F)(F)F)cc2)C(C(=O)OC)=C(C)N1Cc1ccccc1C(F)(F)F (stereo unspecified)	11*	TbREL1 confirm=12*
O=C1c2cc([N+](=O)[O-])ccc2-c2ncccc21	1
CC(=O)Nc1c(C(=O)c2ccccc2)oc2ccccc12	4
CC(=O)Nc1cc(S(=O)(=O)C(F)(F)F)ccc1Cl	0
Cc1ccc(OCCn2c(=O)sc3ccccc32)cc1	3
O=C(C1CCN(CCCc2ccccc2)CC1)N1CCCCC1	12*	TbREL1 confirm=2
CCN(C(=O)COC(=O)c1cc([N+](=O)[O-])ccc1N1CCCCC1)C1CCS(=O)(=O)C1 (stereo unspecified)	11*	TbREL1 confirm=2
CC1CN(c2ccnc3cc(Cl)ccc23)CCN1C(=O)c1ccc(Cl)cc1 (stereo unspecified)	7
CN1C(=O)N(CC(=O)Nc2cccc(S(=O)(=O)N(C)c3ccccc3)c2)C(=O)C12CCCCC2	-2
Cc1ccc(CNS(=O)(=O)c2c(N)n(C)c(=O)n(C)c2=O)cc1	0
COC(CNC(=O)[C@H](Cc1ccccc1)NC1(C(=O)NC2CCCCC2)CCC1)OC	-3
O=C(O)c1ccccc1-c1ccc(C=c2sc3nc4cc(Br)cnc4n3c2=O)o1	45*	TbREL1 confirm=48*
COC(=O)C1=C(C)N(Cc2ccc(C(F)(F)F)cc2)C(=NCc2ccccc2C(F)(F)F)NC1c1cccc(Cl)c1 (stereo unspecified)	16*	TbREL1 confirm=20*
O=[N+]([O-])c1ccc(N2CCCC2)cc1NC1CC1	0
SMILES	TbREL1 inh	others
CN(C)CCCN(C(=O)c1ccc(C(=O)c2ccccc2)cc1)c1nc2cc3c(cc2s1)OCCO3	12*	TbREL1 confirm=8
CN1CCN(NC(=O)C2CC2)CC1	3
O=[N+]([O-])c1cccc(C=NN=C2c3ccccc3-c3ccccc32)c1	3
CC(C)c1cc(C(=O)NCc2ccco2)no1	0
CCOc1ccc(C2c3c(oc4ccccc4c3=O)C(=O)N2c2ccc(C)cn2)cc1OC (stereo unspecified)	6
CN(CC(=O)Nc1cccc(F)c1)CC(=O)Nc1cccc2ccccc12	-1
NC(=O)c1ccsc1NC(=O)COC(=O)CNC(=O)c1cccc([N+](=O)[O-])c1	2
Cc1nc2cc(-c3ccsc3-n3c(C)ccc3C)[nH]n2c(=O)c1Cl	27*	TbREL1 confirm=3
COc1cc(/C=C/C(=O)OCC(=O)NCc2ccco2)ccc1OC(F)F	0
O=C(NCc1ccccc1)C1CCCN(S(=O)(=O)c2cccc3nonc23)C1 (stereo unspecified)	2
Cc1cc(C)n(CC(=O)N/N=C/c2ccc([N+](=O)[O-])s2)n1	2
CCCCCCSc1cc(-c2nc3ccc(Cl)cn3c2NC2CCCCC2)ccc1OC	-2
O=C(Nc1nc2ccccc2s1)c1ccc(Cl)s1	4
NS(=O)(=O)c1ccc(NC(=O)CCC(=O)N2CCOCC2)cc1	15*	TbREL1 confirm=2
COc1ccc2c3c([nH]c2c1)[C@]1(CCNC=O)Nc2ccccc2C1=NCC3	11*	TbREL1 confirm=0
Oc1ccc(-c2nn[nH]n2)c2cccnc12	16*	TbREL1 confirm=0
O=C(COC(=O)c1cnccn1)NC(=O)c1ccccc1	7
Clc1ccc(OCCCNCc2ccccc2)c(Br)c1	2
COc1ccccc1-c1c(C)nn2c(N3CCC(C(N)=O)CC3)cc(C)nc12	4
O=C(NCc1ccco1)c1cccc(NC(=O)c2ccco2)c1	6
COc1ccc([C@H]2CC(=O)C=C(c3ccc(SC)cc3)C2)cc1OC	0
Cc1cccc(CC(=O)NCCN2CCOCC2)c1	3
CC(Oc1ccc(Br)cc1Br)C(=O)Nc1cccnc1 (stereo unspecified)	3
O=C(CC1CC2CCC1C2)Nc1nc(-c2ccccn2)cs1 (stereo unspecified)	0
CCN=C1NC(c2ccc(F)cc2)C(C(=O)OC)=C(C)N1Cc1ccc(C(F)(F)F)cc1 (stereo unspecified)	4
SMILES	TbREL1 inh	others
COC(=O)C1=C(C)N(C)C(=NCc2ccccc2C(F)(F)F)NC1c1ccc(F)cc1 (stereo unspecified)	11
COC(=O)C1=C(C)N(Cc2ccccc2)C(=NCCCCO)N[C@H]1c1cccc(C(F)(F)F)c1	7
O=C(NC(CC(=O)N1CCCC(C(F)(F)F)C1)c1ccccc1)c1ccccc1Cl (stereo unspecified)	-1
Cc1ccc(NC(=O)OCCN2CCN(Cc3ccccc3)CCC2=O)cc1C	12*	TbREL1 confirm=0
CSc1nc(-c2ccccc2)nn1S(=O)(=O)c1ccc(Cl)cc1	11*	TbREL1 confirm=3
Cc1nc(=O)c(-c2ccccc2)c(C)n1-c1ccc(C(=O)O)cc1	-2
Oc1ccc(CCc2c(F)cccc2F)c2cccnc12	-7
O=C(O)c1cc(C(=O)O)c(-c2ccccc2)c(C(=O)O)c1	0
CCCCCCCN1C(Nc2ccccc2)=NC[C@@H]1CC(C)C	12*	TbREL1 confirm=20*
COc1cc(C(=O)N2CCN(c3cccc(C)c3C)CC2)ccc1OCC(=O)N1CCOCC1	13*	TbREL1 confirm=0
CCOc1ccc(NC(=O)CSc2nc3c(c(=O)n2C)SC(C)C3)cc1 (stereo unspecified)	-6
COc1ccc(CC(=O)N2CCN(C(=O)c3ccc4nc(C)n(C5CCCC5)c4c3)CC2)cc1	-3
C/C=C\C(=O)Nc1cccc(C2=NOC3(C2)C[C@@H](C(N)=O)N(C(=O)COc2ccc(Cl)cc2)C3)c1 (stereo partly specified)	-1
CN(Cc1c(F)cccc1Cl)C(=O)c1cnc2ccccc2n1	1
Cc1onc(-c2ccccc2Cl)c1C(=O)N1CCCCC1	-6
CCS(=O)(=O)n1nc(-c2ccc(Cl)cc2)nc1N	0
COC(=O)C1=C(C)N(Cc2ccccc2C(F)(F)F)C(=NCc2ccccc2)NC1c1ccc(Cl)cc1 (stereo unspecified)	14*	TbREL1 confirm=16*
Cc1cc(=O)oc2c1c(C)nn2-c1nn[nH]n1	-2
Cc1ccc(NC(=O)c2ccc3c(c2)C(=O)N(c2cc(C)ccc2C)C3=O)nc1	2
COc1ccc(-n2c(SCC(=O)Nc3ccc(Oc4ccccc4)cc3)nnc2-c2ccccc2)cc1	4
COC(=O)C1=C(C)N(C)C(=NCc2ccc(C(F)(F)F)cc2)NC1c1ccc(C(F)(F)F)cc1 (stereo unspecified)	7
O=C(NCC(c1ccccc1)c1ccccc1)[C@H](Cc1c[nH]c2ccccc12)NC1(C(=O)NC2CCCCC2)CCN(Cc2ccccc2)CC1	-4
Cc1nnsc1C(=O)NNc1c(Cl)cccc1Cl	-1
Cc1cc2cc(CN(CC3CCCO3)C(=S)Nc3ccccc3)c(=O)[nH]c2cc1C (stereo unspecified)	-4
O=C(Nc1nccs1)c1ccc(NC(=O)C2CC=CCC2C(=O)O)cc1 (stereo unspecified)	1
CCCc1nc2c(C)cc(Br)cn2c1Cc1ccccc1C(F)(F)F	0
CC(=O)N1CCN(S(=O)(=O)c2ccc(C)cc2)C1C (stereo unspecified)	2
COc1cc(C(C)=O)ccc1OCC(=O)NC(=O)Nc1ccc(C)cc1C	-4
CC(Nc1cc(N2CCNCC2)ccc1[N+](=O)[O-])c1ccccc1 (stereo unspecified)	4
O=C(CSc1ncccn1)NC(=O)Nc1ccc2c(c1)OCCO2	0
